# Source: PubChem BioAssay (National Center for Advancing Translational Sciences (NCATS))
# ClpP mod: qHTS Assay for Activators of ClpP. purified B. subtilis ClpP, FRET peptide cleavage, 20 min. Potency, µM (titrated, usually from 57.5 µM), without a hit: top-dose activity change, negative = active. hit rate 1.9% among 340,000. AID 651965, 2013; active means well fitted falling curve with a large enough effect; inconclusive means small, poorly fitted or top-dose-only effect; inactive means no such curve, though single readings can be large or run the other way; further: the source files actives as falling curves though it sought activators and does not explain the sign; nearly all actives have a fitted effect of over 65% in size
# Target sequence (P80244 whole entry, looked up): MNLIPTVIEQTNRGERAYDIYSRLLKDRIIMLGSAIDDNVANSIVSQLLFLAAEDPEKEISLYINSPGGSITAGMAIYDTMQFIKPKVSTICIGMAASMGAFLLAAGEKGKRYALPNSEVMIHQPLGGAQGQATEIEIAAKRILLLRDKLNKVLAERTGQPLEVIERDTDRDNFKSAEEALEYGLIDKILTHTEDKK
#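 ClpP 10 microg/mL final, pH 8 Tris/KCl buffer with BSA, glycerol, Tween-20; compound pinned in; FRET-FV substrate; RT 20 min; Ex320/Em430; ΔFRET vs ADEP 5.8 microM, DMSO, no enzyme.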
# DT40 TDP1 CPT: growth inhibition of DT40 Tdp1-/-;hTDP1 cells with camptothecin (screen for TDP1 inhibitors). AID 686979. hit rate 12% among 420,000. Potency, µM (doses to about 46.2 µM), without a hit: at the top dose activity change, negative = growth inhibition, hits mostly inhibitors. chicken DT40 Tdp1-/-;hTDP1 cells + 20 nM CPT, ATP luminescence, 48 h; further: on the % scale 0 is the no-effect control and ±100 the full control effect; nearly all actives have a fitted effect of over 55% in size
#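 Chicken DT40 Tdp1-/- cells complemented with human TDP1, 400 cells/well, exposed to compounds plus 20 nM camptothecin for at least 48 h at 37 C; viability read as ATP content by CellTiter-Glo luminescence.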
# TDP1 cell noCPT: qHTS for Inhibitors of human tyrosyl-DNA phosphodiesterase 1 (TDP1): qHTS in cells in absence of CPT. DT40 Tdp1-/- hTDP1 cells, no CPT, ATP luminescence, 48 h. Potency, µM (doses to about 46.2 µM), inactives show top-dose activity change, negative = growth inhibition, actives largely listed as inhibitors. hit rate 15% among 420,000. AID 686978, 2013; further: on the % scale 0 is the no-effect control and ±100 the full control effect; nearly all actives have a fitted effect of over 55% in size
#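 Cells were dispensed at 400 per well, compounds added by pin tool, plates incubated ≥48 hr at 37 °C, then CellTiter-Glo added for 30 min at room temperature before luminescence reading. Line: DT40 Tdp1-/- complemented with hTDP1; camptothecin omitted.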
# TDP1 block: blocks human tyrosyl-DNA phosphodiesterase 1; Q9NUW8; recombinant TDP1, AlphaScreen DNA substrate cleavage; Potency, µM (top dose mostly 130 µM), without a hit: top-dose activity change, negative = inhibition, most hits filed as inhibitors; hit rate 0.28% among 350,000; further: on the % scale 0 is the no-effect control and ±100 the full control effect; nearly all actives have a fitted effect of over 40% in size
#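 E. coli-derived human Tdp1, 1 nM final. Cpd preinc 15 min RT; substrate 15 nM final, 5 min RT; AS bead mix 10 ug/ml final, 10 min RT. Signal loss = tyrosine-FITC cleavage. No-enzyme wells = max signal.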
# * marks the source's active call; other numbers are inactive results; ? = inconclusive; / = not tested or not shown; [ ] = another dose, or the depositor's remark. This is a sample that favours compounds with a hit; in the whole collection about 17% have one here. Unless noted, the call rests on the fitted dose curve; in most records, active means well fitted curve in the direction sought with a large enough effect; inconclusive means small, poorly fitted or top-dose-only effect, or another doubt; inactive means no such curve, though single readings can be large; an effect the other way counts as inactive or inconclusive. Potency means the concentration at half of the fitted maximal effect.
SMILES,ClpP mod,DT40 TDP1 CPT,TDP1 cell noCPT,TDP1 block
COc1cc(/C=C/c2ccc3cccc(O)c3n2)ccc1O,-14%,?,16µM*,/
CN1CCN(c2ccccc2NC(=O)c2ccc(-c3ccc(Cl)cc3Cl)o2)CC1,?,21µM*,23µM*,12%
C/C=C(/CC[C@@H](C)[C@H]1CCC2C3=CC[C@H]4[C@H](C)[C@@H](O)CC[C@]4(C)C3CC[C@@]21C)C(C)C (stereo not given in full),/,/,/,-7%
COc1cc(-c2nnc3sc(-c4cccs4)nn23)cc(OC)c1OC,-7%,?,12µM*,-2%
Cc1ccc(-c2nnc(Nc3ccc(Br)cc3)c3ccccc23)cc1S(=O)(=O)NCC1CCCO1 (stereo not given),?,16µM*,4.1µM*,/
COc1ccc(NC(=O)CCc2nc3c(C)nn(-c4ccc(C)cc4)c3n(C)c2=O)cc1,-2%,-12%,13%,1%
CN1CCC2(CC1)CCN(C(=O)c1cccc(F)c1)CC2,/,21%,-1%,/
CCCCN(C)C(=O)c1nc2ccccn2c1CN1CCN(C/C=C/c2ccccc2)CC1,/,?,26µM*,/
CC(C)(C)n1nnnc1C(c1ccccc1)N1CCN(c2ccccn2)CC1 (stereo not given),-4%,-5%,-8%,/
Nc1ccc(-c2nnc(-c3ccc(N)cc3)o2)cc1,3%,-19%,-12%,/
CSc1nc(SC(C)C(=O)O)c2c3c(sc2n1)COC(C)(C)C3 (stereo not given),4%,-21%,-3%,3%
COC(=O)C[C@@H]1CC[C@@H](NS(=O)(=O)c2ccc(OC)cc2)[C@@H](CO)O1,1%,0%,0%,/
CCn1c(-c2ccccc2F)nc2cc(C(=O)N3CCCC(CO)C3)cc(NC(C)=O)c21 (stereo not given),/,1%,9%,/
Cc1ccc(NC(=O)CSc2ncc3c(n2)-c2ccccc2N(C)S3(=O)=O)c(Cl)c1,27%,0.73µM*,0.65µM*,0%
CCOC(=O)C1CCN(Cc2cc(C(C)C)c(O)c(C(C)C)c2)CC1,/,9.2µM*,9.2µM*,1%
COc1ccccc1-c1nnc(C2CCN(S(=O)(=O)c3ccc(CC(C)C)cc3)CC2)o1,-8%,?,?,6%
Cc1c(CC(=O)N2CCC(C(=O)O)CC2)c(=O)oc2cc3c(cc12)CCC1(CCCCC1)O3,5%,1%,-9%,/
COC(=O)[C@@]1(Cc2ccccc2)[C@H]2c3cc(C(=O)N(C)C)n(Cc4ccsc4Br)c3C[C@H]2CN1C(=O)c1ccccc1,/,/,/,16%
Cn1nc(C(C)(C)C)cc1C(=O)N1CCC(C)(C(=O)NS(=O)(=O)C2CC2)C1 (stereo not given),3%,-19%,-16%,/
CC(=O)/C(C#N)=C1\NC(=O)C(Cc2ccccc2C)S1 (stereo not given),/,?,2.3µM*,/
CCCCc1cc(=O)oc2cc(OCC(=O)NCCN3CCOCC3)c(Cl)cc12,4%,13µM*,18µM*,4%
CC(C)(C)OC(=O)N1CCC(CC2CC(c3cccc(Br)c3)=NO2)(C(=O)NCC2CCCCC2)CC1 (stereo not given),1%,?,16µM*,/
CCc1ccc(C(=O)NC2=NC(c3ccccc3F)CC(=O)N2)cc1 (stereo not given),-1%,-8%,2%,-1%
Cc1ccc(S(=O)(=O)n2ccc3c2CCCC3=O)cc1,/,?,21µM*,/
O=[N+]([O-])c1ccc2[nH]c(O)c(N=NC3CCS(=O)(=O)C3)c2c1 (stereo not given),/,33%,14%,0%
SMILES,ClpP mod,DT40 TDP1 CPT,TDP1 cell noCPT,TDP1 block
O=C1NC[C@@H](Cc2cccc3ccccc23)N(CCc2cc(C(F)(F)F)cc(C(F)(F)F)c2)C1=O,0%,-5%,?,2%
CSc1nc(N(C)NC(=O)c2ccccc2)c2ccccc2n1,-1%,0.58µM*,0.52µM*,3%
COc1ccc(Br)cc1CNC(=O)CCC(=O)N1CCSc2ccccc21,-3%,?,21µM*,8%
CCOC(=O)c1cccc(NC(=O)CN2C(=O)CC(C)(C)Sc3ccccc32)c1,1%,21µM*,?,1%
Cc1ccc(N2C(=O)CC(Sc3nc4ccccc4o3)C2=O)cc1Cl (stereo not given),-1%,4.1µM*,3.3µM*,-3%
O=C(Nc1ccc(F)cc1)C(c1ccccc1OC(F)(F)F)N1CCN(c2cccc(C(F)(F)F)n2)CC1 (stereo not given),-25%,?,?,/
C[C@]12C(=O)N(c3ccccc3)C(=O)N1[C@H]1c3ccccc3OC[C@@H]1[C@H]2c1ccccc1,-4%,?,?,1%
